From the supplement of paper PMC13380429

How the values were obtained:
[1] = test system: Vero E6 infected with SARS-CoV-2; experiment: morphology score (similarity to uninfected cells); higher = more like uninfected cells; conditions: 24 h
[2] = test system: Vero E6 infected with SARS-CoV-2; experiment: SARS-CoV-2 infection rate relative to infected DMSO; higher = more infection, active = 60 or less; conditions: 24 h

Row | SMILES | morphology score [1] | SARS-CoV-2 infection rate [2]
1 | O=C(O)[C@H](O)[C@@H](O)[C@H](O[C@@H]1O[C@H](CO)[C@H](O)[C@H](O)[C@H]1O)[C@H](O)CO [maltobionic-acid] (10 µM) | 0.138 | 92.5% (inactive)
2 | CC(=O)Oc1cccc(C(=O)O)c1OC(C)=O [dipyrocetyl] (10 µM) | 0.209 | 85% (inactive)
3 | Cc1cccc(Nc2ccccc2C(=O)O)c1C [mefenamic-acid] (10 µM) | 0.0628 | 99.5% (inactive)
4 | NCCCCN(Cc1nc2ccccc2[nH]1)[C@H]1CCCc2cccnc21 (10 µM) | 0.0412 | 102% (inactive)
5 | C[C@]12CCC(=O)C=C1CC[C@@H]1[C@@H]2CC[C@@]2(C)[C@H]1CC[C@]2(C)O [17-alpha-Methyltestosterone] (10 µM) | 0.0827 | 108% (inactive)
6 | Cc1cccc(/C=N/Nc2cc(N3CCOCC3)nc(OCCc3ccccn3)n2)c1 (10 µM) | -0.334 | 43.5% (active)
7 | Cc1ccc(Sc2cncc3sc(C(N)=O)cc23)cc1 (10 µM) | -0.153 | 114% (inactive)
8 | c1ccc(CNCc2ccc(CN3CCCNCCNCCCNCC3)cc2)nc1 (10 µM) | 0.129 | 100% (inactive)
9 | Cc1nn(-c2ccccc2)c(C)c1/C=N/N1CCN(Cc2ccccc2)CC1 (10 µM) | 0.00911 | 117% (inactive)
10 | N#C/C(=C\c1cccn1S(=O)(=O)c1cccc([N+](=O)[O-])c1)S(=O)(=O)c1ccc(F)cc1 (10 µM) | -0.181 | 109% (inactive)
11 | O=c1[nH]c(=O)n([C@H]2C[C@H](O)[C@@H](CO)O2)cc1I [idoxuridine] (10 µM) | 0.0252 | 108% (inactive)
12 | Nc1nccc(Oc2ccc(NC(=O)c3c[nH]cc(-c4ccc(F)cc4)c3=O)cc2F)c1Cl [metatinib] (10 µM) | 0.551 | 102% (inactive)
13 | CCCCCC(O)CCCC(=O)O (stereo not given) (10 µM) | 0.00301 | 103% (inactive)
14 | CN[C@@H](C)C(=O)N[C@H](C(=O)N1CCC[C@H]1C(=O)N[C@H]1c2ccccc2C[C@H]1OCC#CC#CCO[C@@H]1Cc2ccccc2[C@@H]1NC(=O)[C@@H]1CCCN1C(=O)[C@@H](NC(=O)[C@H](C)NC)C1CCCCC1)C1CCCCC1 (10 µM) | -0.161 | 112% (inactive)
15 | N[C@H](C(=O)O)c1ccc(O)c(C(=O)O)c1 [3-carboxy-4-hydroxyphenylglycine-(S)] (10 µM) | 0.115 | 95% (inactive)
16 | C[C@@H]1[C@H](O)[C@@H](C)/C=C/C=C/C=C/C=C/C=C/C=C/C=C/[C@H](O[C@@H]2O[C@H](C)[C@@H](O)[C@H](N)[C@@H]2O)C[C@@H]2O[C@](O)(C[C@@H](O)C[C@@H](O)[C@H](O)CC[C@@H](O)C[C@@H](O)CC(=O)O[C@H]1C)C[C@H](O)[C@H]2C(=O)O [amphotericin-b] (10 µM) | 0.132 | 107% (inactive)
17 | O=c1[nH]c2ccccc2n1CCCN1CCC(n2c(=O)[nH]c3cc(Cl)ccc32)CC1 [domperidone] (10 µM) | 0.00154 | 110% (inactive)
18 | CCCCNC(=O)NS(=O)(=O)c1ccc(C)cc1 [tolbutamide] (10 µM) | 0.121 | 96.5% (inactive)
19 | O=C1Nc2ccc(Cl)c3c2C1(CCCCN1CC=C(c2ccc(Cl)cc2)CC1)CCC3 (stereo not given) (0.833333 µM) | 0.0484 | 106% (inactive)
20 | CCCC[C@@H](NC(=O)[C@@H](Cc1cn(C(=O)OC)c2ccccc12)NC(=O)[C@H](CC(C)(C)C)NC(=O)N1[C@H](C)CCC[C@@H]1C)C(=O)O (10 µM) | 0.0975 | 104% (inactive)
21 | C[C@@](Cc1ccc(O)c(O)c1)(NN)C(=O)O [carbidopa] (10 µM) | -0.0523 | 100% (inactive)
22 | N[C@@H]1CCCCN(c2c(F)cc3c(=O)c(C(=O)O)cn(C4CC4)c3c2Cl)C1 [besifloxacin] (10 µM) | 0.165 | 110% (inactive)
23 | CCc1cc(/C(C)=N/OCc2ccc(C3CCCCC3)c(C(F)(F)F)c2)ccc1CN1CC(C(=O)O)C1 [siponimod] (10 µM) | 0.0973 | 100% (inactive)
24 | NS(=O)(=O)c1cc(C(=O)O)c(NCc2ccco2)cc1Cl [furosemide] (10 µM) | 0.0455 | 98% (inactive)
25 | COc1ccccc1CC(=N)N1C[C@@H]2C(=O)CCC(c3ccccc3)(c3ccccc3)[C@@H]2C1 (10 µM) | -0.184 | 110% (inactive)
